Data as given in PubChem BioAssay (NCATS).
Inconclusive results are not listed. Active and inactive are the calls of the source. Unless noted, calls come from the whole dose curve.

Columns and labels:
[1] = qHTS for Inhibitors of the Functional Ribonucleoprotein Complex (vRNP) of Lassa (LASV) Arenavirus: LASV Primary Screen - GLuc reporter signal (AID 1347082; calls by dose curve; tested in HEK293 reporter line; note: nearly all actives have a fitted effect of over 60% in size); conditions: LASV minigenome vRNP, Gaussia luciferase reporter; series mostly up to 57.5 µM
[2] = qHTS for Inhibitors of the Functional Ribonucleoprotein Complex (vRNP) of Lassa (LASV) Arenavirus: Viability assay - alamar blue signal for LASV Primary Screen (AID 1347083; calls by dose curve; tested in HEK293 reporter line; note: nearly all actives have a fitted effect of over 80% in size; note: potency is the fitted concentration of half-maximal effect); conditions: cell viability, alamar blue fluorescence (LASV minigenome counter-screen); series mostly up to 57.5 µM
[3] = qHTS for Inhibitors of the Functional Ribonucleoprotein Complex (vRNP) of Lymphocytic Choriomeningitis Arenaviruses (LCMV): Viability assay - alamar blue signal for LCMV Primary Screen (AID 1347085; calls by dose curve; tested in HEK293 reporter line; note: nearly all actives have a fitted effect of over 80% in size); conditions: alamar blue viability counter-screen, LCMV vRNP screen cells; series mostly up to 57.5 µM
[4] = biological target: Nucleoprotein (Lymphocytic choriomeningitis virus (strain Armstrong)) (UniProt P09992); assay: qHTS for Inhibitors of the Functional Ribonucleoprotein Complex (vRNP) of Lymphocytic Choriomeningitis Arenaviruses (LCMV): LCMV Primary Screen - GLuc reporter signal (AID 1347086); conditions: LCMV minigenome vRNP cell assay, Gaussia luciferase reporter; series mostly up to 57.5 µM; note: nearly all actives have a fitted effect of over 70% in size

Measured: Potency

Sequence of Nucleoprotein (Lymphocytic choriomeningitis virus (strain Armstrong)) (P09992 whole entry, looked up): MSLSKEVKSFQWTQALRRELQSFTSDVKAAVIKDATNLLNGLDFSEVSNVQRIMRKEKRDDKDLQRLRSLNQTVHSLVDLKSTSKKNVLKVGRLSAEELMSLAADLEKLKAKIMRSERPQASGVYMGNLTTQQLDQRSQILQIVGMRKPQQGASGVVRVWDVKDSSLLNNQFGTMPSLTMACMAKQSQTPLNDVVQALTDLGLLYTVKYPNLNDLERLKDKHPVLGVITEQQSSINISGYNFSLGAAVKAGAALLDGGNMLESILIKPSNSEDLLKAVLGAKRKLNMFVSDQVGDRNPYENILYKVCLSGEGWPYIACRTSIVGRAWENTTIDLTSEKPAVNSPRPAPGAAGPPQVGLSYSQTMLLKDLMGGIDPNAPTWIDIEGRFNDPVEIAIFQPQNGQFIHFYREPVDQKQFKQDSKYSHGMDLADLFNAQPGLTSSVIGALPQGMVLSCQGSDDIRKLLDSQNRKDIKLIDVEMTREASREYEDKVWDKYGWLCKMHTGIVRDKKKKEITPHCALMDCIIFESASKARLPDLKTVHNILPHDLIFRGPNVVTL

CC/C=C(\C(=O)N[C@@H]1C(=O)N2C(C(=O)OCOC(=O)C(C)(C)C)=C(COC(N)=O)CS[C@H]12)c1csc(N)n1
inactive: [1] | [2] | [3] | [4]

Clc1ccc2c(c1)C(N1CCNCC1)=Nc1ccccc1O2
inactive: [1] | [2] | [3] | [4]

c1cnc2cc3c(cc2n1)C1CNCC3C1
inactive: [1] | [3] | [4]
active: [2] 24.3 µM

CC(C)Oc1ccc2c(=O)c(-c3ccccc3)coc2c1
inactive: [1] | [2] | [3] | [4]

CN(C)/N=N/c1nc[nH]c1C(N)=O
inactive: [1] | [2] | [3] | [4]

Cc1ccc(S(=O)(=O)NC(=O)NN2CCCCCC2)cc1
inactive: [1] | [2] | [3] | [4]

NC(=O)OCC(COC(N)=O)c1ccccc1
inactive: [1] | [2] | [3] | [4]

O=C(O)CCCc1ccccc1
inactive: [1] | [2] | [3] | [4]

CN(C/C=C/C#CC(C)(C)C)Cc1cccc2ccccc12
inactive: [1] | [2] | [3] | [4]

Nc1ccc(O)c(C(=O)O)c1
inactive: [1] | [2] | [3] | [4]

CC(C)(C)C(=O)OCOP(=O)(COCCn1cnc2c(N)ncnc21)OCOC(=O)C(C)(C)C
inactive: [1] | [2] | [3] | [4]

CN1C(CCl)Nc2cc(Cl)c(S(N)(=O)=O)cc2S1(=O)=O (configuration not stated)
inactive: [1] | [2] | [3] | [4]

CC[N+](C)(C)c1cccc(O)c1
inactive: [1] | [2] | [3] | [4]

CN(C)c1ccc(O)c2c1C[C@H]1C[C@H]3[C@H](N(C)C)C(=O)C(C(N)=O)=C(O)[C@@]3(O)C(=O)C1=C2O
inactive: [1] | [2] | [3] | [4]

CC(=O)CCCCn1c(=O)c2c(ncn2C)n(C)c1=O
inactive: [1] | [2] | [3] | [4]

COc1cc2nc(N3CCN(C(=O)c4ccco4)CC3)nc(N)c2cc1OC
inactive: [1] | [2] | [3] | [4]

CC(N)C12CC3CC(CC(C3)C1)C2 (configuration not stated)
inactive: [1] | [2] | [3] | [4]

NS(=O)(=O)Cc1noc2ccccc12
inactive: [1] | [2] | [3] | [4]

Cc1cc2c(s1)Nc1ccccc1N=C2N1CCN(C)CC1
inactive: [1] | [2] | [3] | [4]

CCCc1cc(=O)[nH]c(=S)[nH]1
inactive: [1] | [2] | [3] | [4]

CC1=NS(=O)(=O)c2cc(Cl)ccc2N1
inactive: [1] | [2] | [3] | [4]

Cc1ccccc1C(OCCN(C)C)c1ccccc1 (configuration not stated)
inactive: [1] | [2] | [3] | [4]

COc1ccccc1OCC(O)COC(N)=O (configuration not stated)
inactive: [1] | [2] | [3] | [4]
